From PubChem BioAssay AID1851 (National Center for Advancing Translational Sciences (NCATS), 2009) come the findings set out here.

Values joined by “and” are separate entries in the source; they are usually repeats but may differ in a detail not shown here. Equal entries are not always repeated. In all, about 16,000 compounds went through this assay and about 5,800 (36%) were called active. Not shown: some 23% with an inconclusive outcome. The call rests on the fitted dose curve; in most records, active means well fitted curve in the direction sought with a large enough effect; inconclusive means small, poorly fitted or top-dose-only effect, or effect the other way; inactive means no such curve, though single readings can be large or run the other way. This is one part of the list. A structure can be active in one record and inactive in another.

Broadly, the AC50 is the concentration giving half of the maximal activity seen.
On the % scale 0 is the no-effect control and ±100 the full control effect.

For the test, the target named is Cytochrome P450 2C19 (Homo sapiens) (UniProt P33261). Briefly: Cytochrome panel assay with activity outcomes. Particulars: recombinant CYP, pro-luciferin dealkylation, luminescence, p450-cyp2c19; series mostly up to 57.1 µM.
Sequence of Cytochrome P450 2C19 (Homo sapiens) (P33261 whole entry, looked up): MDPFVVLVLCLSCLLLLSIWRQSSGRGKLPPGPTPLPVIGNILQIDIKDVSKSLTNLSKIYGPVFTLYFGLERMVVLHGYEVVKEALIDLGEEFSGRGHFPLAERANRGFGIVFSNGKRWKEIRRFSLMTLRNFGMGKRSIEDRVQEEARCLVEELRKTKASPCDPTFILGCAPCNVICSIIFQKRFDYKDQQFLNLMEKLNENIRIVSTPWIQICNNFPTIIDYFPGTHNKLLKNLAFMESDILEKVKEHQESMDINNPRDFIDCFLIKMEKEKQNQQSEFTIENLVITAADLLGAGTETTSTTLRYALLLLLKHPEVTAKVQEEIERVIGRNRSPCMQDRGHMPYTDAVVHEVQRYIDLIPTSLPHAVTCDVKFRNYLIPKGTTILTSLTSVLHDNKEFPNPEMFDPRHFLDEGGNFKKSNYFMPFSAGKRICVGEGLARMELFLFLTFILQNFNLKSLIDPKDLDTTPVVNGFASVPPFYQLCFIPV
For `CCCC[C@H](CC)CN1CN(C[C@@H](CC)CCCC)CC(C)(N)C1`, the AC50 entry is “inactive”. As for `O=C1CC(SC(=Nc2ccccc2)Nc2ccccc2)C(=O)N1c1cccc(Cl)c1` (stereo not given), the AC50 is 2.24 µM (active). As to `COc1ccc2nc3oc(C(=O)NCc4cccs4)cc3cc2c1`, the AC50 result was “inactive”. For `COc1ccc(/C(C#N)=C/c2c(-c3ccc(Cl)cc3)nc3c(C)cccn23)cc1`, the AC50 is 3.16 µM (active). As to `CN(C)CCC=C1c2ccccc2C=Cc2ccccc21`, the AC50 result is “inactive”. The same measure, in the same setting: then `CCOC(=O)C1=C(O)C(=O)N(Cc2ccccc2)C1`, with 15.8 µM (active); and `C1CCC(C(C[C@@H]2CCCCN2)C2CCCCC2)CC1`, with “inactive”. As for `CCO[C@H](c1cc(OC)cc([N+](=O)[O-])c1OC)[C@H](C)/C=C\CC(=O)OC`, the AC50 was 0.398 µM (active). As to `O=C(O)c1ccc(OCc2ccccc2)c(Cl)c1`, the activity, negative = inhibition was 18.7% [at 11.4 µM] (inactive). With `O=C(Nc1cccc2ncccc12)c1cccc(F)c1`, the AC50 entry is “inactive”. Take `CCOC(=O)N1CCN(C(=O)CNCc2cccs2)CC1`: the AC50 result was “inactive”. For the compound `COc1ccc(NC(=O)CSc2nc3ccccc3c(=O)n2CCC(=O)N2CCCCC2)cc1`, the AC50 was 0.794 µM (active). Consider `CC(C)(C)C(=O)OCc1cn(-c2ccc(Cl)cc2)nn1`, for which the concentration at half-maximal activity (AC50) is 8.91 µM (active). As to `CC1(C)[C@@H]2CC[C@]1(CC(=O)O)[C@H](Cl)C2`, the activity, negative = inhibition is 3.64% [at 11.4 µM] (inactive). With `O=c1cnc2cnc(N3CCOCC3)nc2n1CCc1ccccc1`, the AC50 is 0.1 µM (active). As for `COc1ccc(N2CCN(C(=N)/C(C(C)=O)=C(\C)O)CC2)cc1`, the AC50 entry is “inactive”. `CC(C)(C)c1ccc(-c2nnc(SCc3ccc(Cl)cc3)n2-c2cccc(C(F)(F)F)c2)cc1`: the activity, negative = inhibition was -28.9% [at 11.4 µM] (inactive).

Consider `CN(C)c1ccc(-c2nccc(NCc3cccs3)n2)cc1`, for which the concentration at half-maximal activity (AC50) was 15.8 µM (active). On to `O=C(O)CNc1ccc(C(=O)O)cc1`, for which the activity, negative = inhibition is 21.5% [at 11.4 µM] (inactive). For the compound `CC(C)N=c1scc(-c2ccco2)n1/N=C/c1ccc(O)c(O)c1`, the half-maximal activity concentration (AC50) is 7.94 µM (active). On to `COc1ccc(N(C(=O)COc2ccccc2OC)S(=O)(=O)c2ccc(C)cc2)cc1`, for which the concentration at half-maximal activity (AC50) was 5.01 µM (active). Consider `Cc1cccc(NC(=S)NC(=O)c2cc(-c3ccccc3)nc3ccccc23)c1`, for which the half-maximal activity concentration (AC50) was 1.58 µM (active). Still for that read-out and setting: then `CCCc1nnc(SCC(=O)N2CCCCC2)n1CCCOC`, with “inactive”; and `CCCCC1(C)Nc2ccccc2-c2nc3ccccc3n21` (stereo not given), with 0.708 µM (active); and `COc1ccccc1NC(=O)c1nc[nH]c1C(=O)Nc1ccccc1OC`, with “inactive”. Consider `COc1ccc(-c2nc3cnc(N(C)C)nc3n(C[C@H]3CCCO3)c2=O)cc1`, for which the AC50 result is “inactive”. Still for that read-out and setting: the result for `Clc1ccc(Sc2ccc(/C=N/n3cnnc3)o2)cc1` reads 2.82 µM (active); that for `CC(Oc1ccccc1)C(=O)Nc1nc2c(s1)C(=O)CC(C)(C)C2` (stereo not given), 7.08 µM (active). On to `N#Cc1ccc(C(c2nnnn2C2CCCC2)N2CCC(Cc3ccccc3)CC2)cc1` (stereo not given), for which the half-maximal activity concentration (AC50) is 3.55 µM (active).

On to `C[C@@H]1C[C@H]2[C@H]3C[C@@H](F)C4=CC(=O)C=C[C@]4(C)[C@@]3(Cl)[C@@H](O)C[C@@]2(C)[C@@H]1C(=O)COC(=O)C(C)(C)C`, for which the activity, negative = inhibition was -30.8% [at 25.6 µM] (inactive). In the case of `COc1cc2c(cc1OC)C(C(=O)Nc1ccc3c(c1)OCCO3)C(c1cccnc1)N(C)C2=O` (stereo not given), the AC50 entry is “inactive”. As for `Cc1cc(NC(=O)CSc2n[nH]c(-c3cccs3)n2)no1`, the AC50 is 14.1 µM (active). On to `CCCCOC(=O)Nc1ccc(C)c(Cl)c1`, for which the AC50 is 2 µM (active). With `O=C(O)c1c[nH]c2cc(OCc3ccccc3)ccc2c1=O`, the activity, negative = inhibition is 0.142% [at 11.4 µM] (inactive). Regarding `Cc1cnc2cc(Cl)ccc2c1SCC(=O)O`, the activity, negative = inhibition was 24.8% [at 11.4 µM] (inactive). Turning to `O=C(O)[C@H]1CCCC[C@@H]1C(=O)Nc1nc2ccccc2[nH]1`, the activity, negative = inhibition was 26.5% [at 11.4 µM] (inactive).

Turning to `CC1(C)OC(=O)NC1=O`, the activity, negative = inhibition was 24.8% [at 25.6 µM] (inactive).

Consider `COC(=O)c1ccc(NC(=O)c2cc3sccc3n2C)cc1`, for which the AC50 was 7.94 µM (active).

With `OC(COCC1COc2ccccc2O1)CN1CCN(c2ccccc2F)CC1` (stereo not given), the concentration at half-maximal activity (AC50) is 28.2 µM (active). Take `COc1cc(CNCc2cccs2)ccc1OCC(=O)NC(C)(C)C`: the AC50 was 14.1 µM (active). On to `COc1cccc(CC(C(=O)Nc2cc(C)ccc2C)c2nn[nH]n2)c1OC` (stereo not given), for which the AC50 is 11.2 µM (active). Regarding `CCn1c2ccccc2c2cnc(N=CN(C)C)c(C#N)c21`, the AC50 is 28.2 µM (active). The same measure, in the same setting: then `CC(=O)c1ccc(S(=O)(=O)NC(=O)NC2CCCCC2)cc1`, with “inactive”.

Regarding `Cc1ccc(/C=N\NC(=O)c2cc(OCC(F)(F)F)ccc2OCC(F)(F)F)cc1`, the AC50 result is “inactive”. `C[C@]12CC3CC(N)(C1)C[C@@](C)(C3)C2`: the concentration at half-maximal activity (AC50) result was “inactive and 10 µM (active)”. On to `CC(=O)ON(C(C)=O)S(=O)(=O)c1ccc(Cl)cc1`, for which the AC50 result was “inactive”.

`c1ccc2c(CSc3nnc(-c4ccncc4)o3)cccc2c1`: the AC50 was 0.282 µM (active).

With `COc1ccc(O[C@H]2C=C[C@@H](c3ccccc3)O[C@@H]2CO/N=C(\C)CCN2CCCc3nc(C)c(C)cc32)cc1`, the half-maximal activity concentration (AC50) was 0.398 µM (active). Still for that read-out and setting: the result for `COC(=O)c1cccc(C(=O)Nc2ccc(C)cc2)n1` reads 11.2 µM (active); that for `CCOc1ccccc1Nc1nc(-c2sc(NC(=O)c3ccccc3)nc2C)cs1`, 3.16 µM (active); that for `Nc1ccc(CCNc2ncnc3c2ncn3[C@@H]2O[C@@H](CO)[C@H](O)[C@@H]2O)cc1`, “inactive”.

As for `CC(Oc1ccc(Cl)cc1Cl)C(=O)/C=C/N(C)C` (stereo not given), the concentration at half-maximal activity (AC50) is 2.82 µM (active). As for `Cc1ccccc1/C=C\C1=NCCN1`, the AC50 result was “inactive”. `O=c1oc(-c2ccco2)nc2c1cnn2-c1ccccc1`: the AC50 was 7.08 µM (active).

Turning to `Brc1ccc(-c2nnc(-c3cccc(Br)c3)o2)cc1`, the AC50 entry was “inactive”. `O=C1C[C@@H](O)[C@@H](O)[C@H]2[C@@H]3C(=O)N(C4CCCCC4)C(=O)[C@@H]3CC[C@H]12`: the activity, negative = inhibition was 13.8% [at 11.4 µM] (inactive) and 12.1% [at 11.4 µM] (inactive) and 0.0924% [at 11.4 µM] (inactive). With `CCC(C)c1ccc(Nc2ncccc2C#N)cc1` (stereo not given), the concentration at half-maximal activity (AC50) is 4.47 µM (active). In the case of `CCCCn1nc2cc(C(=O)NCc3ccc(C(F)(F)F)cc3C(F)(F)F)ccc2c1OCC`, the half-maximal activity concentration (AC50) was 12.6 µM (active). The same measure, in the same setting: then `Nc1ncnc2c1ncn2[C@@H]1O[C@@H](C(=O)NC2CC2)[C@H](O)[C@@H]1O`, with “inactive”; and `CCOc1ccc(N2C(=O)CS/C2=N/NC(=O)COc2ccc3ccccc3c2)cc1`, with 15.8 µM (active).

On to `COCC(=O)N1CCC2(CCN(Cc3ccncc3)CC2)CC1`, for which the half-maximal activity concentration (AC50) is 0.0251 µM (active).

In the case of `CN1[C@@H]2CC[C@H]1CC(OC(c1ccccc1)c1ccccc1)C2` (stereo not given in full), the AC50 result was “inactive”. `O=C(O)CN(CCN(CC(=O)O)CC(=O)O)CC(=O)O.[Cu]`: the activity, negative = inhibition was -41.9% [at 11.4 µM] (inactive).

For the compound `COc1cc(/C=N/NC(=O)c2ccncc2)ccc1OC(=O)c1ccc([N+](=O)[O-])cc1`, the concentration at half-maximal activity (AC50) was 14.1 µM (active). Turning to `CC1(C)CC(NCc2ccc3c(c2)OCO3)CCO1` (stereo not given), the AC50 was 11.2 µM (active). For `Cc1cc(=O)c2ccccc2[nH]1`, the AC50 result was “inactive”. As for `O=C(O)CC12C[C@H]3C[C@@H](CC(O)(C3)C1)C2`, the activity, negative = inhibition is 7.05% [at 11.4 µM] (inactive).

On to `O=C(O)c1ccccc1NCn1c(=S)sc2ccccc21`, for which the activity, negative = inhibition is -40.3% [at 11.4 µM] (inactive).

On to `COCCn1c(=O)c(-c2cn(C)c3ccccc23)nc2cnc(OCc3ccccc3)nc21`, for which the AC50 entry was “inactive”. As for `C1CCc2c(nc3nnnn3c2NC2CCCC2)C1`, the AC50 entry is “inactive”. Regarding `CC(C)=CCC/C(C)=C/CC/C(C)=C/CSc1ccccc1C(=O)O`, the AC50 entry is “inactive”. Regarding `O=C1CC(c2ccc3c(c2)OCO3)Sc2nc3ccccc3n21` (stereo not given), the AC50 was 2 µM (active). On to `COc1ccc(/C(O)=C2/C(=O)C(=O)N(CCN3CCOCC3)C2c2ccc(C)cc2)cc1` (stereo not given), for which the AC50 entry is “inactive”. In the case of `CN(C)Cc1ccccc1-c1cc(NCc2ccccc2)ncn1`, the AC50 result was “inactive”. In the case of `Cc1noc(C)c1-c1ccc2ncnc(NCc3ccccc3)c2c1`, the half-maximal activity concentration (AC50) was 7.94 µM (active). For `CC(C)c1cccc2nc3c(c([Si](C)(C)C)c12)Cn1c-3cccc1=O`, the AC50 entry is “inactive”.

Regarding `O=C(c1ccncc1)N1CCC2(CC1)CN(C(c1ccccc1)c1ccccc1)C2`, the AC50 result was “inactive”.

For the compound `O=C(Nc1ccccc1)c1cc(-c2ccccc2Cl)no1`, the AC50 was 2.82 µM (active). With `CCC(NC(=O)c1ccccc1NC(=O)c1ccco1)C(=O)NC1CCCCC1` (stereo not given), the half-maximal activity concentration (AC50) was 15.8 µM (active). As to `CC1CCCC(NC(=O)C2CCN(S(=O)(=O)N3CCOCC3)CC2)C1C` (stereo not given), the AC50 result was “inactive”. For `Cc1ccc(SCc2ccc(C(=O)NCc3ccncc3)cc2)cc1`, the AC50 is 0.355 µM (active). Still for that read-out and setting: the result for `C=CCn1c(=O)c2c(nc(Br)n2Cc2ccccc2Cl)n(C)c1=O` reads 0.794 µM (active); that for `COc1ncc2nc(-c3cccc(C#N)c3)c(=O)n(CCC#N)c2n1`, “inactive”. `COc1ccccc1CCn1c(=O)c(-c2cccc(F)c2)nc2cncnc21`: the AC50 is 1 µM (active). `Cc1cccc(-c2n[nH]c([N+](=O)[O-])n2)c1`: the AC50 result was “inactive”. Turning to `CC(=O)NCCNc1nc(-c2ccccc2C)nc2ccccc12`, the AC50 entry is “inactive”. Same read-out and setting: the result for `CC(C)NC[C@@H](O)COc1cccc2ccccc12` reads “inactive”; that for `CCOc1ccc(/C(O)=C2/C(=O)C(=O)N(CCOCCO)C2c2cccnc2)cc1` (stereo not given), “inactive”; that for `c1ccc(CSc2nnc(-c3sccc3-n3cccc3)o2)cc1`, 2 µM (active). `O=C1c2ccccc2C(=O)c2c1ccc(C(=O)O)c2-c1ccc2ccccc2c1`: the AC50 is 2.51 µM (active).
